A selection: hits, their analogues and other compounds. The true share with any hit is near 27%.
CYP2C9 activ: increases human cytochrome P450 2C9 activity; recombinant CYP2C9, luciferin-H conversion, luminescence; hits give high values; factor 1 = untreated enzyme, 0 = blocked; P11712; activation factor at 5 µM; 96,000 compounds, 1.4% hits;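 active means activation factor of 2 or more for CYP2C9 at a 5 µM dose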;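 further: 0 = sulfaphenazole-blocked wells and 1 = vehicle-only wells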
Cav32 inh: human Cav3.2 channel inhibition, primary screen; AID 449739; Cav3.2-expressing cells, Fluo-4 calcium fluorescence FDSS; hits give low values; 100,000 compounds, 4% hits; B-score at 10 µM; O95180;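 active means single-dose well whose peak fluorescence ratio is a statistical outlier from its plate by either plate-standardised score or position-corrected B-score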
CYP2C19 activ: increases human CYP2C19 enzyme activity; AID 1025; activation factor at 5 µM; 96,000 tested, under 10 active; recombinant CYP2C19, luciferin-H EGE luminescence; hits give high values; 0 = fully inhibited enzyme, 1 = untreated enzyme; P33261;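 active means activation factor of at least 2 at 5 µM in the primary screen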;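 further: 0 = wells with 2.5 mM tranylcypromine and 1 = vehicle-only wells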
Pyk2 oligo antag: antagonists of human Pyk2 oligomerization | z-score (the deposit names both 25 µM and 10 µM) | Q293 cells, Pyk2 FERM NanoBiT luminescence; hits give low values | Q14289 | 99,000 compounds, 0.83% hits;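 active means Z-score of -3 or lower, scaled per plate to the spread of control and sample wells; inactive means z-score above -3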;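 further: negative z-score means lost luminescence so less FERM oligomerization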
Target sequence (Q14289 whole entry, looked up): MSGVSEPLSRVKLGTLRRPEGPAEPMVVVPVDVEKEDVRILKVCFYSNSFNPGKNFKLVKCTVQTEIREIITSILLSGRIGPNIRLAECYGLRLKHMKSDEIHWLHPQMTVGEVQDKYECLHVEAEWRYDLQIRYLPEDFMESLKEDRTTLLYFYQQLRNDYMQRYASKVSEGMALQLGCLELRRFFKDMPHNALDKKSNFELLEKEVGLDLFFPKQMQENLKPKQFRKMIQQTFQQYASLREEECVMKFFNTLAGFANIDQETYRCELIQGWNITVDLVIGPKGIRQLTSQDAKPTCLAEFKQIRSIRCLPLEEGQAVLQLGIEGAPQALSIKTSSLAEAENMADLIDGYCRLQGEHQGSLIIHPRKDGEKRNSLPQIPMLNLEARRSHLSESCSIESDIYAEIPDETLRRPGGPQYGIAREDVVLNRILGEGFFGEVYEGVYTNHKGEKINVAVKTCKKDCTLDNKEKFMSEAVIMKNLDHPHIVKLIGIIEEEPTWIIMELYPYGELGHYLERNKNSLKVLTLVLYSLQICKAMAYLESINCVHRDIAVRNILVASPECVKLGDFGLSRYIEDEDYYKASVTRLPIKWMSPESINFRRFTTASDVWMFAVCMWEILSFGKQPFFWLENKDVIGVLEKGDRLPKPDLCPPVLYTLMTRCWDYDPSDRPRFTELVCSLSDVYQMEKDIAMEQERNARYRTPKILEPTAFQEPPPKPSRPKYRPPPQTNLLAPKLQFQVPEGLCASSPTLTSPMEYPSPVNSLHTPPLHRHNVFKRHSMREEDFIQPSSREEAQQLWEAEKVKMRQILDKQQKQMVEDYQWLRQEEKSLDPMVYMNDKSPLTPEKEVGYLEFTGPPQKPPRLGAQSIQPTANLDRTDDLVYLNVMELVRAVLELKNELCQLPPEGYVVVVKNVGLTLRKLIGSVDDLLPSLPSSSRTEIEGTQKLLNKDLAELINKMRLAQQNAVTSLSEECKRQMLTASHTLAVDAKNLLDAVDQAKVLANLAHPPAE
CYP2C19 inhib: human CYP2C19 inhibition; AID 778; CYP2C19 Supersomes, luciferin-H EGE luminescence, 30 min; inhibition, % at 5 µM; 96,000 compounds, 21% hits;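 active means CYP2C19 inhibition above a set limit at 5 µM in the primary screen, cut at about 50% in these data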;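 further: plate controls were negative control wells for no effect and 2.5 mM tranylcypromine positive control for full effect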
CYP2C9 inh: human CYP2C9 inhibition; P11712; CYP2C9 Supersomes, luciferin-H conversion, luminescence; inhibition, % at 5 µM; 96,000 compounds, 20% hits;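 active means blocking of liver enzyme CYP2C9 beyond about 50% at 5 µM, limit read from the data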
Starred values were filed as active, the others as inactive; / = no result shown.

SMILES | CYP2C9 activ | Cav32 inh | CYP2C19 activ | Pyk2 oligo antag | CYP2C19 inhib | CYP2C9 inh
COc1ccc(-c2csc(NCCc3nc4cc(C(=O)NCCCO)ccc4n3Cc3ccc(C)cc3)n2)cc1 | / | -0.575 | / | / | / | /
CC12CCC(C(=O)N3CCN(Cc4ccccc4)CC3)(OC1=O)C2(C)C (stereo not drawn) | 0.3 | 1.99 | 0.3 | 0.36 | 71.5* | 67.4*
Cc1cc(C)n(C(=O)CNC(=O)c2ccc3c(c2)OCCO3)n1 | 1.1 | 0.123 | 0.8 | -0.3 | 23.2 | -13.5
COc1ccc2c(c1)c1nnc(SC)nc1n2C | 0.8 | 1.2 | 1 | -0.44 | 2.9 | 22.1
COc1ccc2c(c1)c1nnc(SCC(=O)N3C(C)CCCC3C)nc1n2C (stereo not drawn) | 0.3 | 1.61 | 0.5 | -0.96 | 48.9 | 65.5*
Cc1ccc(N2C(=O)c3n[nH]c(C)c3C2c2cccnc2)cc1 (stereo not drawn) | 0.7 | 1.2 | 0.6 | -1.5 | 39.6 | 30.5
COc1ccc(-c2oc3ccc(-c4ccc5c(c4)OCO5)cc3c2-c2ccc(OC)nc2)cc1 | / | -0.0389 | / | / | / | /
COc1ccccc1-c1cn[nH]c(=S)n1 | 1 | 0.11 | 1 | 1.02 | 3.6 | 2.2
O=C(Nc1cccc2ncccc12)C12CC3CC(CC(C3)C1)C2 | 1.2 | 0.791 | 1 | 1.21 | -1.1 | -24.3
Cc1ccc(NC2=NC(C(=O)Nc3ccc(C)c(C)c3)CC(=O)N2)cc1 (stereo not drawn) | 1.1 | -0.017 | 1 | 0.47 | 2.2 | -7.5
CCOC(=O)c1cc2sc(C)cc2n1CCCN1C(=O)c2ccccc2C1=O | 0.4 | -0.98 | 0.9 | -0.25 | 13.5 | 56.8*
O=C(c1cccnc1)N1CCN(Cc2ccccc2Br)CC1 | 1.1 | -0.126 | 0.2 | -0.15 | 79.6* | -5.4
CC(C)CC(=O)c1c[nH]c(C(=O)NCC2CCCO2)c1 (stereo not drawn) | 1.2 | 0.104 | 1.1 | 0.23 | -12.4 | -16.7
CCC1CCCCN1C(=O)CSc1nnc(-c2cccs2)o1 (stereo not drawn) | 0.8 | 0.114 | 0 | -0.12 | 98.0* | 20.5
Fc1c(F)c(C(F)(F)F)c(F)c(F)c1N/N=C\c1cccs1 | 0.9 | 0.495 | 1 | -1.77 | 1.6 | 5.3
COc1ccc(S(=O)(=O)Nc2c(C)ccc3nsnc23)cc1OC | 1 | -0.00227 | 0.3 | 0.73 | 69.4* | 2.7
CCCc1[nH]nc2c1C1(C(=O)N(C(C)C)c3ccccc31)C(C#N)=C(N)O2 (stereo not drawn) | 1.1 | -0.501 | 0.8 | -0.02 | 20.4 | -9.2
O=C(Cc1ccc(S(=O)(=O)N2CCOCC2)s1)Nc1ccc2c(c1)CCC2 | 0.9 | -6.14* | 0.9 | -1.33 | 8.2 | 12.8
Oc1ccc(CNCC2COc3ccccc3O2)cc1 (stereo not drawn) | 1 | 0.147 | 0.4 | -0.88 | 55.9* | 0.9
O=C(Nc1ccc(Cl)cc1C(=O)NCc1cccnc1)c1ccco1 | 0.4 | -0.209 | 0.8 | 0.2 | 22.7 | 57.6*
N#CC(/C(=N/S(=O)(=O)c1cccs1)c1ccccc1)c1nc2ccccc2[nH]1 (stereo not drawn) | 0.1 | / | 0.8 | -1.67 | 17.0 | 94.8*
COC(=O)c1cc(-c2c(C)oc3cc(OC)ccc3c2=O)c(C)o1 | 1 | -0.248 | 1.1 | 0.82 | -13.8 | 1.0
COc1ccc(NC(=S)NCCSc2ccc(C)cc2)c(OC)c1 | / | -6.51* | / | 0.17 | / | /
CCN(CC)S(=O)(=O)c1ccc(NC(=O)COC(=O)CN2C(=O)c3ccccc3C2=O)cc1 | 0.2 | -0.675 | 0.7 | 1.44 | 33.4 | 81.3*
FC(F)(F)C1=CC(c2ccccc2)=NCCN1 | 1 | 0.591 | 1 | 0.77 | 1.8 | -2.6
COc1cc(-c2nc3c(c(C)nn3-c3ccccc3)c3cc(OC)c(OC)cc23)ccc1O | 0.5 | 0.686 | 0.6 | 0.27 | 38.1 | 47.5
Cc1ccc(S(=O)(=O)NCCN=C(CN2CCCC2)NS(=O)(=O)c2ccc(C)cc2)cc1 | 0 | 0.161 | 0.7 | -0.59 | 25.5 | 96.8*
CCOC(=O)/C(C(N)=NCCCO)=C(/O)c1ccccc1 | 1.1 | -0.493 | 0.9 | 0.5 | 8.7 | -8.7
CCc1nnc(NC(=O)CSc2nnc(COc3ccccc3)n2-c2ccc(C)cc2)s1 | 1 | 0.815 | 1 | 0.99 | -0.4 | 3.5
Cc1cc2cc(CN(CC3CCCO3)C(=O)c3cnccn3)c(=O)[nH]c2cc1C (stereo not drawn) | 0.8 | 0.0579 | 0.9 | -0.11 | 11.2 | 17.9

Screening data (PubChem BioAssay)
